The full ranking holds about 16,000 sequences; the median of “rpm ratio (pull-down/input)” is about 0.5, and the highest 2% start at about 5.5. This excerpt belongs to a sample that is enriched for the highest values.
The sequences below were run against T1, MBP-FoxP3dN (Mus musculus, UniProt Q99JB6 188-423) (assay: PD-seq (MBP pull-down with sequencing); 20 mM Tris-HCl pH 7.5, 100 mM NaCl, 1.5 mM MgCl2, 0.4 uM protein, 0.1 uM dsDNA library, 30 min, room temperature, amylose pull-down; high values mean tight binding). Conditions: protein: recombinant; tags: His6-MBP; chain copies: 2; dsDNA, one strand shown.
T1 sequence: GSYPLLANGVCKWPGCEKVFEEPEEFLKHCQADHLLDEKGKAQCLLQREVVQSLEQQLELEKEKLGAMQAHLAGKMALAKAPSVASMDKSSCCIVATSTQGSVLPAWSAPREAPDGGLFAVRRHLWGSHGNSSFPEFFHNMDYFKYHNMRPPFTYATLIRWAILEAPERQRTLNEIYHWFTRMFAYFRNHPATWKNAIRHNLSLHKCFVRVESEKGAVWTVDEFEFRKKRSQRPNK
Method in brief: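 Binding is the reads-per-million enrichment of pull-down relative to input, pooled across replicates. For this, 0.4 µM His6-MBP-tagged mouse FoxP3 or FoxP1 fragment lacking the N-terminus, made in E. coli, was incubated with 0.1 µM Klenow-filled double-stranded degenerate DNA library for 30 min at room temperature in Tris pH 7.5 buffer with NaCl and MgCl2. Complexes bound to amylose resin were washed three times before proteinase K released the DNA for PCR barcoding and Illumina sequencing.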

| Sequence | binding signal |
| --- | --- |
| GATGATTGTTCTCCCAGCTGATGAATTTATTTGCTCGAGTAAACAAATTTTCCTAATCTTTCTGTTCAAGCGCCATCTAC | 6.11 RPM ratio (pull-down/input) |
| GATGATTGTTCTCCCAGCTGATGAATTCCGCATCTCGAGTAAACAAATTTTCCTAATCTTTCTGTTCAAGCGCCATCTAC | 6.95 RPM ratio (pull-down/input) |
| GATGATTGTTCTCCCAGCTGATGAATTTTCCGCATCGAGTAAACAAATTTTCCTAATCTTTCTGTTCAAGCGCCATCTAC | 1.07 RPM ratio (pull-down/input) |
| GATGATTGTTCTCCCAGCTGATGAATTATTCCGATCGAGTAAACAAATTTTCCTAATCTTTCTGTTCAAGCGCCATCTAC | 0.214 RPM ratio (pull-down/input) |
| GATGATTGTTCTCCCAGCTGATGAATTTTTTGTATCGAGTAAACAAATTTTCCTAATCTTTCTGTTCAAGCGCCATCTAC | 0.521 RPM ratio (pull-down/input) |
| GATGATTGTTCTCCCAGCTGATGAATTGAATGATTCGAGTAAACAAATTTTCCTAATCTTTCTGTTCAAGCGCCATCTAC | 0.737 RPM ratio (pull-down/input) |
| GATGATTGTTCTCCCAGCTGATGAATTCGTCACGTCGAGTAAACAAATTTTCCTAATCTTTCTGTTCAAGCGCCATCTAC | 1.77 RPM ratio (pull-down/input) |
| GATGATTGTTCTCCCAGCTGATGAATTGGTAGCTTCGAGTAAACAAATTTTCCTAATCTTTCTGTTCAAGCGCCATCTAC | 0.798 RPM ratio (pull-down/input) |
| GATGATTGTTCTCCCAGCTGATGAATTTCTGCATTCGAGTAAACAAATTTTCCTAATCTTTCTGTTCAAGCGCCATCTAC | 6.35 RPM ratio (pull-down/input) |
| GATGATTGTTCTCCCAGCTGATGAATTTATGCGGTCGAGTAAACAAATTTTCCTAATCTTTCTGTTCAAGCGCCATCTAC | 1.09 RPM ratio (pull-down/input) |
| GATGATTGTTCTCCCAGCTGATGAATTTATTTTATCGAGTAAACAAATTTTCCTAATCTTTCTGTTCAAGCGCCATCTAC | 3.67 RPM ratio (pull-down/input) |
| GATGATTGTTCTCCCAGCTGATGAATTCTGCCATTCGAGTAAACAAATTTTCCTAATCTTTCTGTTCAAGCGCCATCTAC | 4.97 RPM ratio (pull-down/input) |
| GATGATTGTTCTCCCAGCTGATGAATTCTTTTGGTCGAGTAAACAAATTTTCCTAATCTTTCTGTTCAAGCGCCATCTAC | 0.31 RPM ratio (pull-down/input) |
| GATGATTGTTCTCCCAGCTGATGAATTGTGTTTGTCGAGTAAACAAATTTTCCTAATCTTTCTGTTCAAGCGCCATCTAC | 8.45 RPM ratio (pull-down/input) |
| GATGATTGTTCTCCCAGCTGATGAATTATGAGAGTCGAGTAAACAAATTTTCCTAATCTTTCTGTTCAAGCGCCATCTAC | 0.397 RPM ratio (pull-down/input) |
| GATGATTGTTCTCCCAGCTGATGAATTTTCTTGCTCGAGTAAACAAATTTTCCTAATCTTTCTGTTCAAGCGCCATCTAC | 0.298 RPM ratio (pull-down/input) |
| GATGATTGTTCTCCCAGCTGATGAATTCGGTAGGTCGAGTAAACAAATTTTCCTAATCTTTCTGTTCAAGCGCCATCTAC | 0.485 RPM ratio (pull-down/input) |
| GATGATTGTTCTCCCAGCTGATGAATTTTGAGCCTCGAGTAAACAAATTTTCCTAATCTTTCTGTTCAAGCGCCATCTAC | 0.568 RPM ratio (pull-down/input) |
| GATGATTGTTCTCCCAGCTGATGAATTAAGCCATTCGAGTAAACAAATTTTCCTAATCTTTCTGTTCAAGCGCCATCTAC | 4.08 RPM ratio (pull-down/input) |
| GATGATTGTTCTCCCAGCTGATGAATTATGCAATTCGAGTAAACAAATTTTCCTAATCTTTCTGTTCAAGCGCCATCTAC | 5.58 RPM ratio (pull-down/input) |

| Sequence | binding signal |
| --- | --- |
| GATGATTGTTCTCCCAGCTGATGAATTGGGGATTTCGAGTAAACAAATTTTCCTAATCTTTCTGTTCAAGCGCCATCTAC | 0.404 RPM ratio (pull-down/input) |
| GATGATTGTTCTCCCAGCTGATGAATTTTTTATCTCGAGTAAACAAATTTTCCTAATCTTTCTGTTCAAGCGCCATCTAC | 0.243 RPM ratio (pull-down/input) |
| GATGATTGTTCTCCCAGCTGATGAATTCTTGCATTCGAGTAAACAAATTTTCCTAATCTTTCTGTTCAAGCGCCATCTAC | 6.02 RPM ratio (pull-down/input) |
| GATGATTGTTCTCCCAGCTGATGAATTATCATCGTCGAGTAAACAAATTTTCCTAATCTTTCTGTTCAAGCGCCATCTAC | 0.418 RPM ratio (pull-down/input) |
| GATGATTGTTCTCCCAGCTGATGAATTGGGCAGCTCGAGTAAACAAATTTTCCTAATCTTTCTGTTCAAGCGCCATCTAC | 0.963 RPM ratio (pull-down/input) |
| GATGATTGTTCTCCCAGCTGATGAATTCTTTTTGTCGAGTAAACAAATTTTCCTAATCTTTCTGTTCAAGCGCCATCTAC | 0.437 RPM ratio (pull-down/input) |
| GATGATTGTTCTCCCAGCTGATGAATTGCGCATTTCGAGTAAACAAATTTTCCTAATCTTTCTGTTCAAGCGCCATCTAC | 8.05 RPM ratio (pull-down/input) |
| GATGATTGTTCTCCCAGCTGATGAATTGGATTTATCGAGTAAACAAATTTTCCTAATCTTTCTGTTCAAGCGCCATCTAC | 1.47 RPM ratio (pull-down/input) |
| GATGATTGTTCTCCCAGCTGATGAATTTGACGCATCGAGTAAACAAATTTTCCTAATCTTTCTGTTCAAGCGCCATCTAC | 1.22 RPM ratio (pull-down/input) |
| GATGATTGTTCTCCCAGCTGATGAATTACTGGGGTCGAGTAAACAAATTTTCCTAATCTTTCTGTTCAAGCGCCATCTAC | 0.231 RPM ratio (pull-down/input) |
| GATGATTGTTCTCCCAGCTGATGAATTGAATCACTCGAGTAAACAAATTTTCCTAATCTTTCTGTTCAAGCGCCATCTAC | 0.551 RPM ratio (pull-down/input) |
| GATGATTGTTCTCCCAGCTGATGAATTGTAAACGTCGAGTAAACAAATTTTCCTAATCTTTCTGTTCAAGCGCCATCTAC | 0.874 RPM ratio (pull-down/input) |
| GATGATTGTTCTCCCAGCTGATGAATTCTGGTCGTCGAGTAAACAAATTTTCCTAATCTTTCTGTTCAAGCGCCATCTAC | 0.464 RPM ratio (pull-down/input) |
| GATGATTGTTCTCCCAGCTGATGAATTCCTCGTATCGAGTAAACAAATTTTCCTAATCTTTCTGTTCAAGCGCCATCTAC | 0.403 RPM ratio (pull-down/input) |
| GATGATTGTTCTCCCAGCTGATGAATTTGTAGTATCGAGTAAACAAATTTTCCTAATCTTTCTGTTCAAGCGCCATCTAC | 5.7 RPM ratio (pull-down/input) |
| GATGATTGTTCTCCCAGCTGATGAATTGCTACCGTCGAGTAAACAAATTTTCCTAATCTTTCTGTTCAAGCGCCATCTAC | 0.615 RPM ratio (pull-down/input) |
| GATGATTGTTCTCCCAGCTGATGAATTCAATTTGTCGAGTAAACAAATTTTCCTAATCTTTCTGTTCAAGCGCCATCTAC | 2.23 RPM ratio (pull-down/input) |
| GATGATTGTTCTCCCAGCTGATGAATTGTTTGCATCGAGTAAACAAATTTTCCTAATCTTTCTGTTCAAGCGCCATCTAC | 6.03 RPM ratio (pull-down/input) |
| GATGATTGTTCTCCCAGCTGATGAATTTTCTCGCTCGAGTAAACAAATTTTCCTAATCTTTCTGTTCAAGCGCCATCTAC | 0.241 RPM ratio (pull-down/input) |
| GATGATTGTTCTCCCAGCTGATGAATTGACACTCTCGAGTAAACAAATTTTCCTAATCTTTCTGTTCAAGCGCCATCTAC | 0.6 RPM ratio (pull-down/input) |

From PMC12820563, “FoxP3 forms a head-to-head dimer in vivo and stabilizes its multimerization on adjacent microsatellites”
